Laboratory results taken from the supplement of paper PMC10849652.
Of roughly 7,900 targets only a part is listed; those with a hit were picked by preference. About 0.6% of all pairs of compound and target were hits. Values without a mark were called inactive.

Key:
Test in all cases: log2 fold change, soluble protein after heating vs DMSO (PISA); higher = thermal stabilisation; K562 cells, 10 uM, 30 min; active = over 0.2 and 3.5 SD of the protein, either way, in both replicates (recomputed)
IRAK-1-4 Inhibitor I = compound: C1COCCN1CCN2C3=CC=CC=C3N=C2NC(=O)C4=CC(=CC=C4)[N+](=O)[O-] [IRAK-1-4 Inhibitor I]
How it was run: (§1)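 Aliquots of K562 cells (2×10^6 cells/mL) treated with 10 μM compound for 30 min were heated for 3 min over 48°C-58°C. After pooling and extraction in PBS with 0.5% NP-40 at 4°C, soluble protein from a 21,000xg, 90 min spin was quantified by TMTpro 16plex LC-MS/MS with channel sums equalised. Thermal stability is expressed against control samples, from duplicates, as a log2 fold change.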

ibrutinib = compound: C=CC(=O)N1CCC[C@@H](n2nc(-c3ccc(Oc4ccccc4)cc3)c3c(N)ncnc32)C1 [ibrutinib]
How it was run: as §1

[1] = compound: CC(=O)c1cnc2ccc(-c3cc(Cl)c(O)c(Cl)c3)nc2c1N[C@H]1CC[C@H](CN(C)C)CC1
How it was run: as §1

ralimetinib = compound: CC(C)(C)Cn1c(N)nc2ccc(-c3[nH]c(C(C)(C)C)nc3-c3ccc(F)cc3)nc21 [ralimetinib]
How it was run: as §1

[2] = compound: CC(C)(O)CC(=O)NCCn1ccc2ncnc(Nc3ccc(Oc4cccc(C(F)(F)F)c4)c(Cl)c3)c21
How it was run: as §1

[3] = compound: CC(C)C1=C2N=C(C=C(N2N=C1)NCC3=CC=CC=C3)NCCCCCCN
How it was run: as §1

[4] = compound: CC(C)C[C@@H](C=O)NC(=O)[C@H](CC(C)C)NC(=O)[C@H](CC(C)C)NC(=O)OCc1ccccc1
How it was run: as §1

pinometostat = compound: CC(C)N(C[C@H]1O[C@@H](n2cnc3c(N)ncnc32)[C@H](O)[C@@H]1O)[C@H]1C[C@@H](CCc2nc3cc(C(C)(C)C)ccc3[nH]2)C1 [pinometostat]
How it was run: as §1

[5] = compound: CC1=C(C(CC(=O)N1)C2=CC=C(C=C2)C(F)(F)F)C(=O)NC3=C(C=C4C(=C3)C=NN4)F
How it was run: as §1

[6] = compound: CC1=C(C2=C(C=C1)C(=O)C3=CC=CC=C3N2CCCN)C
How it was run: as §1

UniProt Q7L2J0, sequence (Q7L2J0 whole entry, looked up): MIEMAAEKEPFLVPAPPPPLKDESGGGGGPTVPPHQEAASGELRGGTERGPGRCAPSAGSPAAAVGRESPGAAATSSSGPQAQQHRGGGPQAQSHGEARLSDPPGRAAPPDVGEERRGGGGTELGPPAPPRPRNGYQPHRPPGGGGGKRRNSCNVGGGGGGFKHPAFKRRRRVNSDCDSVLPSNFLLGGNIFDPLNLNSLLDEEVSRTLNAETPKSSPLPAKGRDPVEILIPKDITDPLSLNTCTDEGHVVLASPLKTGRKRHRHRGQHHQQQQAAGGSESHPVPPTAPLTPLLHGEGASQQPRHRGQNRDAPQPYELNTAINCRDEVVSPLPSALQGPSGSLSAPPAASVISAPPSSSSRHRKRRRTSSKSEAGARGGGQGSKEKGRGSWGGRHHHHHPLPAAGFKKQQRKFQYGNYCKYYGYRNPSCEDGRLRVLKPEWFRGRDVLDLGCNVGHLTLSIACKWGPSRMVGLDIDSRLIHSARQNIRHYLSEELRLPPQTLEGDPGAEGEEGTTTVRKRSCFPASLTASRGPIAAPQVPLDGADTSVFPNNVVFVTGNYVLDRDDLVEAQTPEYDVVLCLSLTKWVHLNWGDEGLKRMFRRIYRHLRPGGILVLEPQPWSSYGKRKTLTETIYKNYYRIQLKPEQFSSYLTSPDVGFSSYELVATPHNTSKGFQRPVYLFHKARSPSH
UniProt Q96GA3, sequence (Q96GA3 whole entry, looked up): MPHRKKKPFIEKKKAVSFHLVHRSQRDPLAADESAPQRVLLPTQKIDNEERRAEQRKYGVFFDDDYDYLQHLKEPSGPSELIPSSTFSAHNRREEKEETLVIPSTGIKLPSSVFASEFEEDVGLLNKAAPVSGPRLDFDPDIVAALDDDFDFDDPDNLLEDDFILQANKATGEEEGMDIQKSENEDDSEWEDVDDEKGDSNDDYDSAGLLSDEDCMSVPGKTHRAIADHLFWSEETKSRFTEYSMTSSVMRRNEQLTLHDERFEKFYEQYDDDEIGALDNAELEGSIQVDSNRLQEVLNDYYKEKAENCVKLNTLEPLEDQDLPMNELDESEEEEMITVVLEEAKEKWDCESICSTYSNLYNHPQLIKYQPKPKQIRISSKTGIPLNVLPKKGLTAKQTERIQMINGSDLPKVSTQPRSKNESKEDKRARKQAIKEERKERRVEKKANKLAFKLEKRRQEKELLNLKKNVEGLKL
UniProt Q9UIQ6, sequence (Q9UIQ6 whole entry, looked up): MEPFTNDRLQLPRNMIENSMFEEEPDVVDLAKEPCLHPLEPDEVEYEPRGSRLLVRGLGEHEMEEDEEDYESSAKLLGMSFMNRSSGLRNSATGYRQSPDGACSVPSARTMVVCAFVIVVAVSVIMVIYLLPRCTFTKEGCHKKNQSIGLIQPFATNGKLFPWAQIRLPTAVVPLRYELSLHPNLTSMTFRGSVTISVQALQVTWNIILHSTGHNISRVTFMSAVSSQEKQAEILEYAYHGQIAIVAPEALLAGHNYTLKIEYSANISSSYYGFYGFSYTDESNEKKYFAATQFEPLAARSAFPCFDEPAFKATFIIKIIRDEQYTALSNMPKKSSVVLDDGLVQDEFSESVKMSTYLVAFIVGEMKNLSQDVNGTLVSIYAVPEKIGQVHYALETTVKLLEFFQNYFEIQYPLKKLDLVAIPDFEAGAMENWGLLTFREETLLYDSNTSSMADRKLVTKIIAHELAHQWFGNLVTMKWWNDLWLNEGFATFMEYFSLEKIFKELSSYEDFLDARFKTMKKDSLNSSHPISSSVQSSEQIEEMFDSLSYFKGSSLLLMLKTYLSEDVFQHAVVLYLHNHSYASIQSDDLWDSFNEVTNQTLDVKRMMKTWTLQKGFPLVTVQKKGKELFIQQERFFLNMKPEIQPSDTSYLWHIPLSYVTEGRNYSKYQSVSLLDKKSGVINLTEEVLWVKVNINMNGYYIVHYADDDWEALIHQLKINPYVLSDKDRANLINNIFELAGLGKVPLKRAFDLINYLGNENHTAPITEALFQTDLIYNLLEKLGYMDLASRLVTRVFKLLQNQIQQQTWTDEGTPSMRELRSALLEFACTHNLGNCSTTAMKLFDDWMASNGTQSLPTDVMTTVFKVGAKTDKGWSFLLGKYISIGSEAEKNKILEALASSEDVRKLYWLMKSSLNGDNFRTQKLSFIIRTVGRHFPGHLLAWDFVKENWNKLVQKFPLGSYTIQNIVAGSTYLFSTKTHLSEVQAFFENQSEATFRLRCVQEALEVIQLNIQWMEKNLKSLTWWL
UniProt O95373, sequence (O95373 whole entry, looked up): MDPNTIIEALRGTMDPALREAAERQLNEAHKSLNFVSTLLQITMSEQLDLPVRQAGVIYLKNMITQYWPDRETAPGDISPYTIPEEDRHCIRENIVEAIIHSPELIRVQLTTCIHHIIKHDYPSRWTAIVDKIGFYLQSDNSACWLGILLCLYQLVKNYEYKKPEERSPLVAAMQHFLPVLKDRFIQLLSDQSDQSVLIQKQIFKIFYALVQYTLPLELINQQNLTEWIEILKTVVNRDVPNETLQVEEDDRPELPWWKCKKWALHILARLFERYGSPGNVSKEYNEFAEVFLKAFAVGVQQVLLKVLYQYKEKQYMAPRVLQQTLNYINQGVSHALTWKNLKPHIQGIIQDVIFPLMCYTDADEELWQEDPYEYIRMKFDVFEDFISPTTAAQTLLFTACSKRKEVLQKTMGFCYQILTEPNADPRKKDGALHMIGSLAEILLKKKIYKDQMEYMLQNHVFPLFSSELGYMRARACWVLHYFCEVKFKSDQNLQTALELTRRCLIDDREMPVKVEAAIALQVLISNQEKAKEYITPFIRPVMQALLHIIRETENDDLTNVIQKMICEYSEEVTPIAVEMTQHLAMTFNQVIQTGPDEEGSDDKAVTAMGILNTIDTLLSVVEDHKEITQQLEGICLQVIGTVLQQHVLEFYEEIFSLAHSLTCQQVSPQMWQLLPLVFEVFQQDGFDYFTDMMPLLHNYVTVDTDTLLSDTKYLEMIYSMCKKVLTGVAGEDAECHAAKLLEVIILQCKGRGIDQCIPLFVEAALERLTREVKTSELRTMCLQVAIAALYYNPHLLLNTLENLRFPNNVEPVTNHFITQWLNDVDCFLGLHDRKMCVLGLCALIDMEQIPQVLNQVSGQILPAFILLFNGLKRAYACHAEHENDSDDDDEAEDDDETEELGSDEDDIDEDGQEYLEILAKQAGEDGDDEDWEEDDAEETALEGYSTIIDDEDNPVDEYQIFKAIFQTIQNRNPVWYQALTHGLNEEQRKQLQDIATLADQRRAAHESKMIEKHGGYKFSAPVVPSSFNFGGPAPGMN
UniProt O14880, sequence (O14880 whole entry, looked up): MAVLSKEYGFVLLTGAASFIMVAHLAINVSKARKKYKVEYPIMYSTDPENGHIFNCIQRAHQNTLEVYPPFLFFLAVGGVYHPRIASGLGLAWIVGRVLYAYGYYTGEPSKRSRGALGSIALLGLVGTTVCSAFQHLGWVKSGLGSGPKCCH
UniProt Q9BY66, sequence (Q9BY66 whole entry, looked up): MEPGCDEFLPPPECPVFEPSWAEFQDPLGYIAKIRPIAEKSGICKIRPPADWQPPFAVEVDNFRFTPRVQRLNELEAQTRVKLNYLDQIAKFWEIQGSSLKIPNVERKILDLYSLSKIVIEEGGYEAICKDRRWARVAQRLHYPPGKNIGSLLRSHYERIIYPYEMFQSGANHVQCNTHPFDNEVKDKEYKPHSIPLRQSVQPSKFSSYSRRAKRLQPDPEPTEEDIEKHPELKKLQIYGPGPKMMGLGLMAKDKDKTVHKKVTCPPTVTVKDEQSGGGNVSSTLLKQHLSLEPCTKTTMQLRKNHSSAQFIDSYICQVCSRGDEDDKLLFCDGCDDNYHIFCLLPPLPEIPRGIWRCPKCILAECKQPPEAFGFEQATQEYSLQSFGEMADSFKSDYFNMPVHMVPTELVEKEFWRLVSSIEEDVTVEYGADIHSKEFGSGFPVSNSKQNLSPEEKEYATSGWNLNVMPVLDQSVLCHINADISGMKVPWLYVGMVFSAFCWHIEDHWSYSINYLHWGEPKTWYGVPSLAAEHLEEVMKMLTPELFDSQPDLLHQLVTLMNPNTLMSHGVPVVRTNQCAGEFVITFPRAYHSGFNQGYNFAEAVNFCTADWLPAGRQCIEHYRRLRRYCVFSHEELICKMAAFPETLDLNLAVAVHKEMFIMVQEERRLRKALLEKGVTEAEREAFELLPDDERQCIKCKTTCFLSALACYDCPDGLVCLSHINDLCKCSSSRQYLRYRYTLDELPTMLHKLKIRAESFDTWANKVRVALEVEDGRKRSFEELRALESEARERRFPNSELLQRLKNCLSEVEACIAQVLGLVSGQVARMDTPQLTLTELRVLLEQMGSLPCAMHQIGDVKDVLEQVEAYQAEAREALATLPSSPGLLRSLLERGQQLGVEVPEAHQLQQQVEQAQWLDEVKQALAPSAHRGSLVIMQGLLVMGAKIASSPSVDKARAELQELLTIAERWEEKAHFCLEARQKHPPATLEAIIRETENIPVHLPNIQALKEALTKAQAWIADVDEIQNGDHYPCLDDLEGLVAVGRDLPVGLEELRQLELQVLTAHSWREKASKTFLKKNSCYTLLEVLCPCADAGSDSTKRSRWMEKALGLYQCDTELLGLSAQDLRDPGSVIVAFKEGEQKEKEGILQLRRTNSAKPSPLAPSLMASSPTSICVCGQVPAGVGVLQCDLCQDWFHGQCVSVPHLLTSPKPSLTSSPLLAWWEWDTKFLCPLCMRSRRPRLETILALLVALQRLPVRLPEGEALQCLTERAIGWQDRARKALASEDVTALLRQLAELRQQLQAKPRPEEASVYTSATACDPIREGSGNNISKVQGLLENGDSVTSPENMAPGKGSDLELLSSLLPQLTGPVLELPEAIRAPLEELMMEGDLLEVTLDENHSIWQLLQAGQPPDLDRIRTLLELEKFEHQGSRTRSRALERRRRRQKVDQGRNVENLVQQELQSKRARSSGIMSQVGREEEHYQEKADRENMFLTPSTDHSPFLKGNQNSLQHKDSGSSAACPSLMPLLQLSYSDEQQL
UniProt P10620, sequence (P10620 whole entry, looked up): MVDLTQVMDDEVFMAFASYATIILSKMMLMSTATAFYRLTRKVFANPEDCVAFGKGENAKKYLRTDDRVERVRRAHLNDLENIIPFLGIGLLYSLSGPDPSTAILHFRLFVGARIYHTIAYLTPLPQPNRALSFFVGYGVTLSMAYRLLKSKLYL

Target | log2 fold change (IRAK-1-4 Inhibitor I) | log2 fold change (ibrutinib) | log2 fold change [1] | log2 fold change (ralimetinib) | log2 fold change [2] | log2 fold change [3] | log2 fold change [4] | log2 fold change (pinometostat) | log2 fold change [5] | log2 fold change [6]
LNPEP (UniProt Q9UIQ6) | 0.015 | 0.021 | -0.021 | 0.005 | -0.02 | 0.014 | 0 | -0.018 | 0.001 | 0.016
ILVBL (UniProt A1L0T0) | 0.073 | 0.048 | -0.027 | -0.075 | -0.053 | 0.058 | -0.018 | 0.066 | -0.013 | 0.025
MAP2K1 (UniProt Q02750) | 0.047 | -0.016 | -0.349 (active) | 0.004 | -0.066 | 0.023 | 0.015 | -0.061 | 0.008 | 0.026
MEPCE (UniProt Q7L2J0) | 0.088 | 0.023 | 0.166 | 0.108 | 0.026 | -0.16 | 0 | 0.098 | -0.026 | -0.31 (active)
LMNB2 (UniProt Q03252) | -0.026 | -0.017 | -0.214 (active) | -0.018 | 0.052 | -0.093 | 0.03 | 0.011 | -0.013 | -0.022
MAPKAPK3 (UniProt Q16644) | 0.031 | 0.006 | 0.332 (active) | 0.413 (active) | -0.103 | -0.121 | -0.151 | -0.039 | -0.008 | 0.045
LTV1 (UniProt Q96GA3) | -0.101 | -0.009 | 0.224 | 0.134 | 0.001 | -0.233 | 0.104 | 0.249 | -0.005 | -0.726 (active)
IRF3 (UniProt Q14653) | 0.002 | 0.13 | -0.019 | -0.037 | 0 | -0.065 | -0.015 | -0.002 | 0.04 | 0.02
INPP5B (UniProt P32019) | -0.1 | -0.048 | -0.013 | 0.062 | -0.053 | -0.308 (active) | 0.122 | 0.101 | 0.042 | -0.077
MED12 isoform 2 (UniProt Q93074) | -0.057 | -0.098 | -0.747 (active) | -0.05 | -0.024 | -0.291 | -0.005 | 0.251 | -0.053 | -0.04
MAP1LC3B2 (UniProt A6NCE7) | -0.002 | -0.053 | -0.059 | -0.026 | 0.008 | -0.087 | 0.009 | -0.008 | -0.041 | -0.01
MAGEA9 (UniProt P43362) | 0.008 | -0.094 | 0.101 | 0 | 0.031 | -0.256 | 0.087 | 0.009 | 0.057 | -0.49 (active)
MAPKAPK2 (UniProt P49137) | 0.039 | -0.009 | 0.267 (active) | 0.213 | -0.03 | -0.048 | -0.022 | -0.028 | -0.03 | -0.009
MASTL (UniProt Q96GX5) | -0.001 | -0.008 | -0.061 | 0.001 | -0.393 (active) | -0.028 | 0.138 | 0.07 | 0.022 | 
MFN1 (UniProt Q8IWA4) | 0.057 | -0.009 | -0.047 | -0.027 | -0.043 | -0.607 (active) | 0.078 | 0.018 | 0.015 | 0.098
MGST1 (UniProt P10620) | 0.002 | 0.033 | 0.064 | -0.01 | -0.001 | -0.004 | 0.011 | -0.074 | 0.032 | 0.054
LPCAT3 (UniProt Q6P1A2) | 0.014 | -0.034 | 0.099 | 0.009 | 0.148 | -0.65 (active) | -0.004 | 0.083 | -0.004 | 0.03
MICU1 isoform 3 (UniProt Q9BPX6) | 0 | -0.009 | -0.025 | 0.007 | -0.016 | -0.285 (active) | 0.08 | 0.076 | 0.067 | 0.09
KIF2C (UniProt Q99661) | -0.111 | -0.033 | -0.058 | 0.028 | -0.069 | -0.065 | 0.035 | 0.031 | -0.008 | 0.028
MIEF1 (UniProt L0R8F8) | 0.071 | 0.065 | 0.022 | -0.004 | 0.011 | -0.021 | -0.053 | -0.005 | 0.052 | -0.004
LYPLA2 (UniProt O95372) | 0.062 | 0.003 | -0.134 | -0.036 | -0.106 | -0.04 | -0.056 | -0.067 | -0.021 | 0.197
MAN2B2 (UniProt Q9Y2E5) | 0.086 | -0.079 | -0.171 | 0.029 | -0.033 | -0.078 | 0.043 | 0.089 | 0.064 | -0.048
KDM5D isoform 3 (UniProt Q9BY66) | -0.042 | -0.222 | -0.05 | -0.083 | -0.155 | 0.036 | 0.114 | -0.047 | 0.043 | -0.103
MEAK7 (UniProt Q6P9B6) | 0.015 | -0.041 | -0.093 | 0.078 | -0.018 | -0.2 | 0.079 | 0.037 | -0.004 | 0.033
MAP4K4 isoform 3 (UniProt O95819) | 0 | 0.043 | -1.13 (active) | -0.039 | -0.023 | -0.027 | 0.024 | 0.046 | 0.107 | 0.073
MGST3 (UniProt O14880) | 0.115 | 0.042 | 0.036 | 0.062 | 0.041 | 0.073 | 0.006 | -0.025 | 0.011 | -0.014
MAP3K4 isoform 2 (UniProt Q9Y6R4) | 0.049 | 0 | 0.198 | 0.007 | -0.014 | -0.027 | -0.023 | 0.014 | -0.033 | 0.002
LMNA (UniProt P02545) | 0.006 | -0.023 | -0.18 | -0.058 | 0.115 | 0.076 | 0 | -0.057 | 0.005 | -0.017
ILF3 isoform 7 (UniProt Q12906) | -0.098 | 0.014 | 0.172 | 0.067 | 0.086 | 0.338 | 0.001 | 0.134 | 0.006 | 0.218
IPO7 (UniProt O95373) | 0 | -0.063 | -0.021 | 0.032 | -0.153 | -0.309 (active) | -0.069 | 0.012 | 0 | -0.221 (active)
